# Results: article PMC7862700, “An all-to-all approach to the identification of sequence-specific readers for epigenetic DNA modifications on cytosine”
# Tests used:
# Experiment in all cases: DAPPL (digital affinity profiling via proximity ligation, sequencing); 10 mM Tris-HCl pH 7.5, 50 mM NaCl, 1 mM DTT, 4% glycerol, room temperature, 30 min; GST-TFs on glutathione beads, 16-mer random dsDNA library, 0.1% formaldehyde crosslink after washing; high values mean tight binding
# FEV = target: T1, FEV (Homo sapiens, UniProt Q99581 1-238); details: protein: recombinant; tags: N-terminal GST; dsDNA, one strand shown
# T1 sequence: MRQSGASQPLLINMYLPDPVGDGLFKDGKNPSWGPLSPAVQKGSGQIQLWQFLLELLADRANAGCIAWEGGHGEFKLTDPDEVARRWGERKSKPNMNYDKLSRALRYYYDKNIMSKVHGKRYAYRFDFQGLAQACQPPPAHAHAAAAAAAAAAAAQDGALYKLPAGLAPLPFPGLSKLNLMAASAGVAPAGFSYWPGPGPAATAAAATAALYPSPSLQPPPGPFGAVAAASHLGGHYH
# In short: (§1)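 The binding signal reported is, for every hexamer, its read frequency for a factor over its read frequency for the tag-only sample. Reads came from pools of yeast-expressed, GST-fused human transcription factors on glutathione beads, barcoded with DNA and mixed with that sample, which were incubated with 200 nmole of a random double-stranded 16-mer DNA library in Tris/NaCl/DTT/glycerol buffer at room temperature for 30 min. After washing, the pools were crosslinked with 0.1% formaldehyde, proximity-ligated with BsaI/T4 ligase for 1 h at 37 °C, PCR-amplified and sequenced on an Illumina NextSeq500.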
# ETV5 = ETV5 (Homo sapiens, UniProt P41161 1-510); details: protein: recombinant; tags: N-terminal GST; dsDNA, one strand shown
# In short: as §1
# HSF1 = HSF1 (Homo sapiens, UniProt Q00613 1-529); details: protein: recombinant; tags: N-terminal GST; chain copies: 3; dsDNA, one strand shown
# In short: as §1
# SPIC = target: T2, SPIC (Homo sapiens, UniProt Q8N5J4 1-248); details: protein: recombinant; tags: N-terminal GST; dsDNA, one strand shown
# T2 sequence: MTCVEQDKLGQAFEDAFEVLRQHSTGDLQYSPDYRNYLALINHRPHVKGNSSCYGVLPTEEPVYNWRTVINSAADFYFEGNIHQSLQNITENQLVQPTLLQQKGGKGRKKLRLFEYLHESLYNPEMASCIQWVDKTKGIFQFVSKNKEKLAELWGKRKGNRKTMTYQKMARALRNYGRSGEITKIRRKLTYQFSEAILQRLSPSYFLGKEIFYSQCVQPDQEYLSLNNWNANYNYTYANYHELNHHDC
# In short: as §1
# ELF4 = ELF4 (Homo sapiens, UniProt Q99607 1-663); details: protein: recombinant; tags: N-terminal GST; dsDNA, one strand shown
# In short: as §1
# ELK4 = target: T3, ELK4 (Homo sapiens, UniProt P28324-2 1-405); details: protein: recombinant; tags: N-terminal GST; dsDNA, one strand shown
# T3 sequence: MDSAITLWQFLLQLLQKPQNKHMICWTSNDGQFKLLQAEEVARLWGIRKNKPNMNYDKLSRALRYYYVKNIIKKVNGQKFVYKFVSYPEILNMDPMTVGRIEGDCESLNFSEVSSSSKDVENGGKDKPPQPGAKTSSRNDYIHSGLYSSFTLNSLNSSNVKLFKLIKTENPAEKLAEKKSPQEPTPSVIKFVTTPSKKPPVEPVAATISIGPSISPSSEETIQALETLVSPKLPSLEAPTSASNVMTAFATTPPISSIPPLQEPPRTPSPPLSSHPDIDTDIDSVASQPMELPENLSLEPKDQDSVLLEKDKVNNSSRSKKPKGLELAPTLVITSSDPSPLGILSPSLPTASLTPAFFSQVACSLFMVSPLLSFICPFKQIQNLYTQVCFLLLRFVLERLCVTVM
# In short: as §1
# ETV2 = target: T4, ETV2 (Homo sapiens, UniProt O00321 1-342); details: protein: recombinant; tags: N-terminal GST; dsDNA, one strand shown
# T4 sequence: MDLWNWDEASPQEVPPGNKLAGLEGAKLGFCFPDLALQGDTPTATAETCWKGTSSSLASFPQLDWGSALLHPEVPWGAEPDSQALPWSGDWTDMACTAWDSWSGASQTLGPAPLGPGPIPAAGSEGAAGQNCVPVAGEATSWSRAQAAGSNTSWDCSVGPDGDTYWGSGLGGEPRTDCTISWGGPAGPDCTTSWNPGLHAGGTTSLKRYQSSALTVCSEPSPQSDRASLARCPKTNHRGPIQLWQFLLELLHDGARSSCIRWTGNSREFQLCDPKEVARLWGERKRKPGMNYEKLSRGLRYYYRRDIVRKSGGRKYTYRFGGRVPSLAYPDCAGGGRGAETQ
# In short: as §1
# ELF3 = target: T5, ELF3 (Homo sapiens, UniProt P78545 1-371); details: protein: recombinant; tags: N-terminal GST; dsDNA, one strand shown
# T5 sequence: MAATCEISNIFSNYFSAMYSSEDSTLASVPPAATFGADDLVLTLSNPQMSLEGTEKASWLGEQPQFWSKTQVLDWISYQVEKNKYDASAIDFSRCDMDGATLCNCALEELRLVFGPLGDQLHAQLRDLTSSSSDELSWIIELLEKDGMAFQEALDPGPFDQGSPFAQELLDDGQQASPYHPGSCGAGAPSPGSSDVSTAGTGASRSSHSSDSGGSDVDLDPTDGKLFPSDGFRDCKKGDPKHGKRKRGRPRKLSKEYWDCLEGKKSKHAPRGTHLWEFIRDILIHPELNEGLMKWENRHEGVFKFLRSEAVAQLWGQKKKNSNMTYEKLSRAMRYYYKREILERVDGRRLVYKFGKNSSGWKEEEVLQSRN
# In short: as §1
# ETV1 = ETV1 (Homo sapiens, UniProt P50549 1-477); details: protein: recombinant; tags: N-terminal GST; dsDNA, one strand shown
# In short: as §1
# ERF = target: T6, ERF (Homo sapiens, UniProt P50548 1-548); details: protein: recombinant; tags: N-terminal GST; dsDNA, one strand shown
# T6 sequence: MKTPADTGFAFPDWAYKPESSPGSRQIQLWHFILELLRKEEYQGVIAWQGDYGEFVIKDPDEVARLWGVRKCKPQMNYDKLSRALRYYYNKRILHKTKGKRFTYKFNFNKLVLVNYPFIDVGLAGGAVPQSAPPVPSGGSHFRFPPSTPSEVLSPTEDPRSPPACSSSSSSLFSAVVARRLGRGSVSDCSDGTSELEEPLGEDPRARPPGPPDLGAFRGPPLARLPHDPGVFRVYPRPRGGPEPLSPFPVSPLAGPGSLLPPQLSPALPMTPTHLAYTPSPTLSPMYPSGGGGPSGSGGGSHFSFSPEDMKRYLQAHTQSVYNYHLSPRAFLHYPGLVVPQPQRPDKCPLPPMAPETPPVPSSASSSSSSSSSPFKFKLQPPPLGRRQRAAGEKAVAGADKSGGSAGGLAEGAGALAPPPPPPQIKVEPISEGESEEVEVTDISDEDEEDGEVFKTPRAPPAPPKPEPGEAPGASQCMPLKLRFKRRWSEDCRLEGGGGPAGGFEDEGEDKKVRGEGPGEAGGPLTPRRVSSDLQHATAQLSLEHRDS
# In short: as §1
# ETV3L = target: T7, ETV3L (Homo sapiens, UniProt Q6ZN32 1-361); details: protein: recombinant; tags: N-terminal GST; dsDNA, one strand shown
# T7 sequence: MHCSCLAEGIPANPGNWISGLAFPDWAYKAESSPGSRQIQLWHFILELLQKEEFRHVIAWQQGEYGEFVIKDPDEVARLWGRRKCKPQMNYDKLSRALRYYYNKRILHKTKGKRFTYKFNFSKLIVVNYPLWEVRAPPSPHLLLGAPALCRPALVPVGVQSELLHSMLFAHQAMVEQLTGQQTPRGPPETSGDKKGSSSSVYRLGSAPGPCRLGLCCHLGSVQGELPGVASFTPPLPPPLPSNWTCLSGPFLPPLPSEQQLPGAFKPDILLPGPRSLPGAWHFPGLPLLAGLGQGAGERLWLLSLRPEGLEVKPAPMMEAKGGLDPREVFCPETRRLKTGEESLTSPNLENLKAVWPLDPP
# In short: as §1
# ETS2 = target: T8, ETS2 (Homo sapiens, UniProt P15036 1-469); details: protein: recombinant; tags: N-terminal GST; dsDNA, one strand shown
# T8 sequence: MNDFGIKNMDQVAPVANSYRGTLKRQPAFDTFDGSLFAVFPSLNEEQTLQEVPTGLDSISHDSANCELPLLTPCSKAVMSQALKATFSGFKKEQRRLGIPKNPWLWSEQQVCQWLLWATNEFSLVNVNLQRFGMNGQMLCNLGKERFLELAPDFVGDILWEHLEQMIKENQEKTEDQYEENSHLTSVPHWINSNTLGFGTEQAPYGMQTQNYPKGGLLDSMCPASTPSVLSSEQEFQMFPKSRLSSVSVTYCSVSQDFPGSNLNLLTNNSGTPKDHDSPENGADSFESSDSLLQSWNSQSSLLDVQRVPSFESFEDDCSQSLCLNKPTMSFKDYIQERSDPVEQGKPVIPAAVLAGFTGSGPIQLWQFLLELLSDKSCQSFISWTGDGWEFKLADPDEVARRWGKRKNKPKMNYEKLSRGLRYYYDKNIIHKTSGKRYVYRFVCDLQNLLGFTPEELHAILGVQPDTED
# In short: as §1
# SPDEF = target: T9, SPDEF (Homo sapiens, UniProt O95238 1-335); details: protein: recombinant; tags: N-terminal GST; dsDNA, one strand shown
# T9 sequence: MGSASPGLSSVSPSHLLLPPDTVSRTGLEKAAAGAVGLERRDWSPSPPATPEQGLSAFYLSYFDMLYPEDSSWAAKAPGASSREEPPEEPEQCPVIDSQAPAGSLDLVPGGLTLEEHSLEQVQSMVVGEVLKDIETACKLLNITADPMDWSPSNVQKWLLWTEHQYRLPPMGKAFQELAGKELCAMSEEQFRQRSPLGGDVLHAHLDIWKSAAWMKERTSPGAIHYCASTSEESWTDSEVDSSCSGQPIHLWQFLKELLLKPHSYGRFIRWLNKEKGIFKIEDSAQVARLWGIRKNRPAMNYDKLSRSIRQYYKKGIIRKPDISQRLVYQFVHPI
# In short: as §1
# ETV7 = target: T10, ETV7 (Homo sapiens, UniProt Q9Y603 1-341); details: protein: recombinant; tags: N-terminal GST; dsDNA, one strand shown
# T10 sequence: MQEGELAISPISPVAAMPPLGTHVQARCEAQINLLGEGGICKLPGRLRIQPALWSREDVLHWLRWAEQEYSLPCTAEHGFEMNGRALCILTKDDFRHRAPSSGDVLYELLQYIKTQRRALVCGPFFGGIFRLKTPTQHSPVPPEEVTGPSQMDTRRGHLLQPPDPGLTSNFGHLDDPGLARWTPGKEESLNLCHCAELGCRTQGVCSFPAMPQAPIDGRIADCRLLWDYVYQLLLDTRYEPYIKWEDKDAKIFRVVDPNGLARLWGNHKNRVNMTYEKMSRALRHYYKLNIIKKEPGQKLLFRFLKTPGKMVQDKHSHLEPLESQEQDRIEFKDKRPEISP
# In short: as §1
# ELF5 = target: T11, ELF5 (Homo sapiens, UniProt Q9UKW6-2 1-255); details: protein: recombinant; tags: N-terminal GST; dsDNA, one strand shown
# T11 sequence: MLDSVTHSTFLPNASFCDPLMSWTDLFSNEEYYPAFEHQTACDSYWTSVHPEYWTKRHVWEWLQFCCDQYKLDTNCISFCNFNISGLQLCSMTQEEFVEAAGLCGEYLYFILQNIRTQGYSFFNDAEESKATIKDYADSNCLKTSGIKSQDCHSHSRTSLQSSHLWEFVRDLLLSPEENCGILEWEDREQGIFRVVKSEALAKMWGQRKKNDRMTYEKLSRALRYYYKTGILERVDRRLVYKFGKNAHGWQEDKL
# In short: as §1
# ETV3 = target: T12, ETV3 (Homo sapiens, UniProt P41162-2 1-143); details: protein: recombinant; tags: N-terminal GST; dsDNA, one strand shown
# T12 sequence: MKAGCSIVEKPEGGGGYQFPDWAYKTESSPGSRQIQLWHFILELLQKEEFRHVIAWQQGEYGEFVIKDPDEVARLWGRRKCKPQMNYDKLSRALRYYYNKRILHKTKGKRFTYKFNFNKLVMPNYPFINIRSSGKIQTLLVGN
# In short: as §1
# ETV6 = ETV6 (Homo sapiens, UniProt P41212 1-452); details: protein: recombinant; tags: N-terminal GST; dsDNA, one strand shown
# In short: as §1
# Sequence of ETV5 (P41161 whole entry): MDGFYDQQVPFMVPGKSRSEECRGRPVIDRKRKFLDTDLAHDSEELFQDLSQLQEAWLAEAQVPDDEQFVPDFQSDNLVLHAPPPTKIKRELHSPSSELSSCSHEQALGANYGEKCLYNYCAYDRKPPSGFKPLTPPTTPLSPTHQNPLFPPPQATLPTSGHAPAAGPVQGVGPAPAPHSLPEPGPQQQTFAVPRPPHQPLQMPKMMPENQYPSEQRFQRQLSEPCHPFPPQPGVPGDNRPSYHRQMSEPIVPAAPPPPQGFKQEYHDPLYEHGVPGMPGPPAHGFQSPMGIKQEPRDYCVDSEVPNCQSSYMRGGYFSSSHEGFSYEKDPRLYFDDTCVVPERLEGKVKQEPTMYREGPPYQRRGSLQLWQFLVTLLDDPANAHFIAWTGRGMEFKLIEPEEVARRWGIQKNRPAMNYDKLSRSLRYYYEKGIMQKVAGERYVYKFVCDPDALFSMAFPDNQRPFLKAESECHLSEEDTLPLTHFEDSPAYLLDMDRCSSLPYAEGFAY
# Sequence of ETV6 (P41212 whole entry): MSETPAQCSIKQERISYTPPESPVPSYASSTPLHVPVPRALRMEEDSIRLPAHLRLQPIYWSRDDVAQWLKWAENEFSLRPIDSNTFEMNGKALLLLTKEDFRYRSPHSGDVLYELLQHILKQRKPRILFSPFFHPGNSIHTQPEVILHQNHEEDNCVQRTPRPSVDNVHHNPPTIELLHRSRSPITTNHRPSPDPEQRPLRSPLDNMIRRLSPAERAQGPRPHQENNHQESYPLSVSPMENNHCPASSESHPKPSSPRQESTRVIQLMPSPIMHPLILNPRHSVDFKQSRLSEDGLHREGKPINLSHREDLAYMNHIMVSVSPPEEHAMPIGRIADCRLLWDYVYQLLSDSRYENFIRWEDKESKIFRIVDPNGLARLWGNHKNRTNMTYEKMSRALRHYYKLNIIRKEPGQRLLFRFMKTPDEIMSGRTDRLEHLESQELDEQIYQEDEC
# Sequence of HSF1 (Q00613 whole entry): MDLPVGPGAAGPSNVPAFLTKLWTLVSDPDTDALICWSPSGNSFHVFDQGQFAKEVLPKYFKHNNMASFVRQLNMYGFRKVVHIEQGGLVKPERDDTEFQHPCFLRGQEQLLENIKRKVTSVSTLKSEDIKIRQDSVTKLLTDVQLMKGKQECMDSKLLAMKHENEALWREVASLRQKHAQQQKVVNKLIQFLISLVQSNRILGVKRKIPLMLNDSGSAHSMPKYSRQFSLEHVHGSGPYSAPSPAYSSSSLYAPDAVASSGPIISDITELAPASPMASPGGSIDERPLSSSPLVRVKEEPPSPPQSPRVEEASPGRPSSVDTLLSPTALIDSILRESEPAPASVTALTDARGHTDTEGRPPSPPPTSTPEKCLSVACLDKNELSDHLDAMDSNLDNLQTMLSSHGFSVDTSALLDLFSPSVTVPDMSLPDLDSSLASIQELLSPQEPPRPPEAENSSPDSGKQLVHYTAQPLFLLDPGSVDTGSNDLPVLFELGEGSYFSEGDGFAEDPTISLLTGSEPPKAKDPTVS
# Sequence of ELF4 (Q99607 whole entry): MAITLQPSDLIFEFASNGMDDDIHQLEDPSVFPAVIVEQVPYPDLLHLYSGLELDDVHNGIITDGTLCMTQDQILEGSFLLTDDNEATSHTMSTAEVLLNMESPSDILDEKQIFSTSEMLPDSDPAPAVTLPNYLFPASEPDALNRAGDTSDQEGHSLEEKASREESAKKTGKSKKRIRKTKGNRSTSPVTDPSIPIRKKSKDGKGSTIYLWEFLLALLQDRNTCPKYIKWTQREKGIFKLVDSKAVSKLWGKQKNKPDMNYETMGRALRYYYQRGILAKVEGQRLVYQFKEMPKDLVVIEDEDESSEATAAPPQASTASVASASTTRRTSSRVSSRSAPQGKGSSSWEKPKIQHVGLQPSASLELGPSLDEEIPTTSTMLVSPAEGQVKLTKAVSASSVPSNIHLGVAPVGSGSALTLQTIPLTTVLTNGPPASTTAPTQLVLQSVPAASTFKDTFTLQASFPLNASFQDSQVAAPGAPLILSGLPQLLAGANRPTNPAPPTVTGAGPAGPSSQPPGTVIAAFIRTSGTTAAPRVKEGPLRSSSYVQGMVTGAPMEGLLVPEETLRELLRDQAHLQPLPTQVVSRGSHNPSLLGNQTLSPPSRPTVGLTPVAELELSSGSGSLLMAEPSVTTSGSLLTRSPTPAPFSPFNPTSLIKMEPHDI
# Sequence of ETV1 (P50549 whole entry): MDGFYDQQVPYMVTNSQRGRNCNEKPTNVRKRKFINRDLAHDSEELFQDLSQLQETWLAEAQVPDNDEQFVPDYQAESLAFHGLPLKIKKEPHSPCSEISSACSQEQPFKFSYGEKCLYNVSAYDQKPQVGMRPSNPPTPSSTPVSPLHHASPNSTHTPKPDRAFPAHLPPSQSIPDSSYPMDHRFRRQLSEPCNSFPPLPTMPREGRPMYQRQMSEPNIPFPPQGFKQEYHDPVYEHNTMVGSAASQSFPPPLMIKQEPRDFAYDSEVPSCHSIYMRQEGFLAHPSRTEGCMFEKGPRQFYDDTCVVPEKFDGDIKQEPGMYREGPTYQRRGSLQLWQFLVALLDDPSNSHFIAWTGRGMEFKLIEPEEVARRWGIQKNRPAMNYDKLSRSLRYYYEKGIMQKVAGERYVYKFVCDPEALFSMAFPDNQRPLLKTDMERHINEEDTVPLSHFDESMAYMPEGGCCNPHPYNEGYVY
sequence,measurement,setting,value
ATGGAC,binding signal,FEV,"1.3 fold enrichment (6-mer frequency, TF over GST control)"
same,binding signal,ETV5,"1.3 fold enrichment (6-mer frequency, TF over GST control)"
same,binding signal,HSF1,"1.01 fold enrichment (6-mer frequency, TF over GST control)"
same,binding signal,SPIC,"1.34 fold enrichment (6-mer frequency, TF over GST control)"
same,binding signal,ELF4,"1.2 fold enrichment (6-mer frequency, TF over GST control)"
same,binding signal,ELK4,"1.17 fold enrichment (6-mer frequency, TF over GST control)"
same,binding signal,ETV2,"1.33 fold enrichment (6-mer frequency, TF over GST control)"
same,binding signal,ELF3,"1.42 fold enrichment (6-mer frequency, TF over GST control)"
same,binding signal,ETV1,"1.18 fold enrichment (6-mer frequency, TF over GST control)"
same,binding signal,ERF,"1.13 fold enrichment (6-mer frequency, TF over GST control)"
same,binding signal,ETV3L,"1.21 fold enrichment (6-mer frequency, TF over GST control)"
same,binding signal,ETS2,"1.24 fold enrichment (6-mer frequency, TF over GST control)"
same,binding signal,SPDEF,"1.17 fold enrichment (6-mer frequency, TF over GST control)"
same,binding signal,ETV7,"1.02 fold enrichment (6-mer frequency, TF over GST control)"
same,binding signal,ELF5,"1.13 fold enrichment (6-mer frequency, TF over GST control)"
same,binding signal,ETV3,"1.2 fold enrichment (6-mer frequency, TF over GST control)"
same,binding signal,ETV6,"1.2 fold enrichment (6-mer frequency, TF over GST control)"
